Experimental findings from PubChem BioAssay (NCATS) are described below.

Inconclusive results are not listed. Active and inactive are the calls of the source. Unless noted, the call rests on the fitted dose curve; in most records, active means well fitted curve in the direction sought with a large enough effect; inconclusive means small, poorly fitted or top-dose-only effect, or another doubt; inactive means no such curve, though single readings can be large; an effect the other way counts as inactive or inconclusive. Where only a bound is given, the exact number is not on record here.

Assay [1] has as its target Lysosomal acid glucosylceramidase (Homo sapiens) (UniProt P04062). Briefly: Glucocerebrosidase-p2 (AID 348; in the data active means potency below about 10 µM; further: potency means the concentration at half of the fitted maximal effect). As to conditions: purified GBA, blue fluorogenic substrate, 40 min. The gist of the method:
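Compounds titrated from 0.6 nM upwards against 0.2 nM enzyme in pH 5.9 citric acid/KH2PO4, taurocholate, tween-20; blue fluorogenic substrate 80 uM, 40 min room temperature, stopped and read Ex 365/Em 440 for AC50.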

Assay [2] deals with Cytochrome P450 1A2 (Homo sapiens) (UniProt P05177). Nature of the assay: p450-cyp1a2 (AID 410; calls by dose curve; further: potency means the concentration at half of the fitted maximal effect;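 on activity change, negative = inhibition: -100% = full effect of reference inhibitor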). The conditions noted are these: recombinant CYP1A2, luciferin-ME demethylation, luminescence; series mostly up to 57 µM. Put shortly: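 Luminescent readout of luciferin formed from Luciferin-ME by human CYP1A2; data normalized against complete inhibition by 57 uM furafylline. Enzyme 20nM, substrate 100uM at Km, 100mM KPO4 buffer, 60 min reaction at room temperature.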
Chain of Cytochrome P450 1A2 (Homo sapiens) (P05177 whole entry, looked up): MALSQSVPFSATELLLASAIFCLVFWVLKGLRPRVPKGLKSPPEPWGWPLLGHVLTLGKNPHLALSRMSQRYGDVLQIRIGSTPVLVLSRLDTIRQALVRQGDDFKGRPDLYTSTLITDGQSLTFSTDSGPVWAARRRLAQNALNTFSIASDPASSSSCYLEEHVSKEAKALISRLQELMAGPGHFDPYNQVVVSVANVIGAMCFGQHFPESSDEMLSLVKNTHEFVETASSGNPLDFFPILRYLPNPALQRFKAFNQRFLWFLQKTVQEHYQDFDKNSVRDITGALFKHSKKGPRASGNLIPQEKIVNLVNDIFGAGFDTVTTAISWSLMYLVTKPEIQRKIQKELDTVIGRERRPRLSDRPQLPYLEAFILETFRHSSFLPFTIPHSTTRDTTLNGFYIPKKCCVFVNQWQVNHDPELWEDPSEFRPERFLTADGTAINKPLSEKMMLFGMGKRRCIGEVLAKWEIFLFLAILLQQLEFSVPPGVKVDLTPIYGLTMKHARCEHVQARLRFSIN

Assay [3] can be described thus: NFAT Signaling Pathway (AID 444; active means well fitted curve in either direction with a large enough effect, not every such curve was filed as active;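 further: carbachol stimulus at about its EC50 of 1 µM final; on the % scale 0 is the no-effect control and ±100 the full control effect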). As to conditions: Jurkat NFAT-bla M1, carbachol, beta-lactamase ratio, 5 h; at 7.69 µM (top of the series) unless noted. The gist of the method: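 Jurkat cells with NFAT-driven β-lactamase reporter and co-expressed M1 receptor, stimulated with carbachol (final 1 uM, ~EC50), compound titration, 5 h at 37 °C. CCF4 loaded 1 h at RT; 460/530 nm ratio gave %activity and AC50.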

Assay [4] addresses Glucocorticoid receptor (Homo sapiens) (UniProt P04150). Nature of the assay: GR-GFP Redistribution (AID 450;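 active means compounds whose dose series gives a full or clear partial fitted curve of increased nuclear translocation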; further: potency means the concentration at half of the fitted maximal effect). As to conditions: U2OS GR-GFP nuclear translocation, laser cytometry, 2 h.
The target is the same in assay [5]. Nature of the assay: GR-EFC Redistribution (AID 451; calls by dose curve; further: potency means the concentration at half of the fitted maximal effect). As to conditions: CHO-K1 GR-EFC translocation, beta-gal luminescence, 2 h. Put shortly: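 CHO-K1 cells expressing nuclear EA and GR-ED fragments of b-gal; compounds titrated up to 46 uM final, 2 h at 37 C. GR nuclear translocation read as complemented b-gal luminescence after 1 h RT detection.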
In assay [6] the target is Mitogen-activated protein kinase 10 (Mus musculus) (UniProt Q61831). Briefly: JNK3 AlphaScreen Assay (AID 530; active means well fitted curve in either direction with a large enough effect, not every such curve was filed as active;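 further: kinase came from lysate of stimulated human HepG2 cells; signal reports phosphorylation of biotinylated GST-cJun 1-79 at Ser73 with 10 µM ATP; on the % scale 0 is the no-effect control and ±100 the full control effect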). The conditions noted are these: JNK3 lysate, c-Jun phosphorylation; series mostly up to 57.1 µM. The gist of the method: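 Pre-activated (IL-1β/TNFα) JNK3 in HepG2 lysates phosphorylates biotin-GST-cJun(1-79), 10 uM ATP; anti-phospho-cJun(Ser73) AlphaScreen read at room temperature, pH 7.6 Tris buffer. Compounds pre-incubated 15 min as titrations.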

The target in assay [7] is 3',5'-cyclic-AMP phosphodiesterase 4B (Homo sapiens) (UniProt Q07343). Nature of the assay: qHTS Assay for Inhibitors of PDE-IV (AID 607; active means well fitted activation curve with a large enough effect in the main read-out, with a control signal flat, not every such curve was filed as active; further: % of control where 0% means no effect). As to conditions: HEK293 ACTOne CNG channel cells, membrane potential fluorescence; series mostly up to 22.9 µM. Put shortly:
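HEK293 ACTOne cells with CNG channel (1000/well), endogenous PDE4; membrane potential dye, compounds up to 22.9 uM final. Fluorescence Ex 535/Em 590; RO 20-1724 (100 uM final) as reference.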
For orientation: Quantitative high-throughput screening tests each substance at several concentrations.

For assay [8], the target named is Cytochrome P450 2C9 (Homo sapiens) (UniProt P11712). Briefly: qHTS Assay for Inhibitors and Substrates of Cytochrome P450 2C9 (AID 883). Further: on the % scale 0 is the no-effect control and ±100 the full control effect; nearly all actives have a fitted effect of over 60% in size. The conditions noted are these: recombinant CYP2C9, luciferin-H luminescence, 60 min; series mostly up to 57.1 µM. The gist of the method: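 Signal: luciferase luminescence reporting luciferin produced by CYP2C9. Conditions: 10nM enzyme, Luciferin-H 100uM at KM, 25mM KPO4, 37C, 60 min NADPH-driven reaction. Reference: 57uM sulphaphenazole as 100% inhibition.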
Chain of Cytochrome P450 2C9 (Homo sapiens) (P11712 whole entry, looked up): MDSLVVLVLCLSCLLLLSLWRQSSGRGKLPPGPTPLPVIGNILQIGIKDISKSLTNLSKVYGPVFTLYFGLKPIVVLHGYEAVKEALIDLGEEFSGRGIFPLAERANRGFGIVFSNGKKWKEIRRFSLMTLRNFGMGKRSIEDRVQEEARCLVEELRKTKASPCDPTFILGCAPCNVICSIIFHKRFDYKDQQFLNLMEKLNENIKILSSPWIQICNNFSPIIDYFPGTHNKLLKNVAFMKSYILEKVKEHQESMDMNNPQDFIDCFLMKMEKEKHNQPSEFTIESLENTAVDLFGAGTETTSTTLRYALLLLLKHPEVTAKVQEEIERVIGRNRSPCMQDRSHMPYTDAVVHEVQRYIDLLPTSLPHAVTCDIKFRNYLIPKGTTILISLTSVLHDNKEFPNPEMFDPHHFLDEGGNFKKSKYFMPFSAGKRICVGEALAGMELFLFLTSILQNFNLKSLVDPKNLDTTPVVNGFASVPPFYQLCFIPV

Assay [9] has as its target Cytochrome P450 3A4 (Homo sapiens) (UniProt P08684). Briefly: qHTS Assay for Inhibitors and Substrates of Cytochrome P450 3A4 (AID 884). Further: nearly all actives have a fitted effect of over 50% in size. Further: potency means the concentration at half of the fitted maximal effect. The conditions noted are these: recombinant CYP3A4, Luciferin-PPXE luminescence; series mostly up to 57.1 µM. The gist of the method: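 20 nM human CYP3A4 with 25 uM Luciferin-PPXE (at KM) in 200 mM KPO4, preincubated 10 min with compound; NADPH regeneration started a 60 min RT reaction. Luciferin detected by luminescence, normalized to 57 uM ketoconazole as full inhibition.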

Assay [10] can be described thus: qHTS Assay for Identification of Small Molecule Agonists for Hypoxia Response Element Signaling Pathway (AID 914; active means well fitted activation curve with a large enough effect in the signal ratio, with a control signal flat, not every such curve was filed as active; the % refers to the signal ratio; further: potency means the concentration at half of the fitted maximal effect). As to conditions: ME-180 HRE-bla reporter, beta-lactamase ratio, CoCl2, 17 h; activation: stronger effect = higher value. Put shortly: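 ME-180 cells carrying an HRE-driven beta-lactamase reporter were treated with compounds in a titration series plus an EC50 level of CoCl2 for 17 h at 37 degrees Celsius; CCF4 readout as the 460nm/530nm ratio gave AC50 values.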

Assay [11] is described as follows: qHTS Assay for Lipid Storage Modulators (AID 1519; calls by dose curve). As to conditions: Drosophila S3 cells, BODIPY lipid droplet/cell ratio, laser cytometry, cells loaded with oleic acid; for activity change, negative = inhibition: at 57.5 µM (top of the series). The gist of the method:
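Cells seeded at 5,000 per well were treated with compounds over a concentration series and loaded with oleic acid (400 uM, as added). Lipid droplet fluorescence (488 nm excitation, 500-530 nm channel) was read by laser-scanning cytometry and normalized to 20 uM Triacsin C.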

Assay [12] addresses Dual specificity protein kinase CLK4 (Homo sapiens) (UniProt Q9HAZ1). Nature of the assay: qHTS Assay for Inhibitors of CDC-like Kinase 4 (Kinase-Glo Assay) (AID 1770). Further: on the % scale 0 is the no-effect control and ±100 the full control effect; nearly all actives have a fitted effect of over 65% in size. The conditions noted are these: recombinant Clk4, Kinase-Glo ATP depletion luminescence; series mostly up to 66.7 µM. Put shortly:
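Substrate mix (RS peptide 100 uM, ATP 1 uM) dispensed, compound pinned in, then Clk4 added to 25 nM final. Incubated 4.5 h at RT; Kinase-Glo reagent added, luminescence read after 5 min.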

Assay [13] shares this target. Nature of the assay: qHTS Assay for Inhibitors of CDC-like Kinase 4 (ADP-Glo Assay) (AID 1771). Further: on the % scale 0 is the no-effect control and ±100 the full control effect; nearly all actives have a fitted effect of over 70% in size. As to conditions: recombinant CLK4, ADP-Glo luminescence; series mostly up to 80 µM. Put shortly:
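Luminescence from ADP-Glo reports ADP produced by 25 nM Clk4 acting on 100 uM RS repeat peptide with 1 uM ATP over 1 hr at room temperature; residual ATP is depleted before ADP is converted to ATP for detection.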

Assay [14] has the same target. Briefly: qHTS Assay for Inhibitors of CDC-like Kinase 4 (ADP-FP Assay) (AID 1795).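 Further: recombinant human CLK4 phosphorylating RS repeat peptide at 1 µM ATP; on the % scale 0 is the no-effect control and ±100 the full control effect; nearly all actives have a fitted effect of over 60% in size.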 The conditions noted are these: Transcreener ADP fluorescence polarization; series mostly up to 50 µM. The gist of the method:
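Clk4 6.25 nM; RS peptide 100 uM; ATP 1 uM; 25 mM Tris pH 7.5, 10 mM MgCl2; 1 h reaction. ADP detected via antibody/orange tracer FP displacement; TG003 positive control.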

For assay [15], the target named is Ubiquitin carboxyl-terminal hydrolase 1 (Homo sapiens) (UniProt O94782). Nature of the assay: Inhibitors of USP1/UAF1: Pilot qHTS (AID 504865). Further: nearly all actives have a fitted effect of over 35% in size. Further: potency means the concentration at half of the fitted maximal effect. The conditions noted are these: purified USP1/UAF1, Ub-rhodamine cleavage fluorescence; series mostly up to 54.9 µM. Put shortly:
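In 50mM HEPES pH 7.8 containing 0.5mM EDTA, 1mM TCEP, 0.1 mg/ml BSA and 0.01% Tween-20, 1nM USP1/UAF1 is exposed to compound for 15 min, then Ub-Rho (150nM final) is added and fluorescence is read over time.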

A short description of assay [16]: Primary qHTS for small molecule stabilizers of the endoplasmic reticulum resident proteome: Secreted ER Calcium Modulated Protein (SERCaMP) assay (AID 1508630). Further: on the % scale 0 is the no-effect control and ±100 the full control effect. The conditions noted are these: SH-SY5Y GLuc-SERCaMP (Gaussia luciferase released on ER calcium loss) secretion, thapsigargin, luminescence; series mostly up to 38.4 µM. The gist of the method:
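GLuc-SERCaMP-expressing SH-SY5Y cells, pretreated 16 h with compound, are challenged with thapsigargin to empty ER calcium stores; after 4 h, coelenterazine is added directly to the medium and luminescence is imaged.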

Assay [17] can be described thus: Stat Signaling Pathway (AID 446; active means well fitted curve in either direction with a large enough effect, not every such curve was filed as active;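 further: ME-180 cervical cancer cells given 40 pM IL-6 alongside compound; SIE-controlled beta-lactamase reporter measured as 460/530 nm FRET emission ratio; on the % scale 0 is the no-effect control and ±100 the full control effect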). As to conditions: ME-180 SIE beta-lactamase reporter, IL-6 stimulated, 5 h; at 7.69 µM (top of the series) unless noted. Put shortly:
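ME-180 cells carrying a SIE-driven beta-lactamase reporter are stimulated with 40 pM IL-6 for 5 h at 37C in the presence of compound. The 460/530 nm FRET substrate ratio is read after 2.5 h at RT. Data are normalised to 300 pM IL-6 and to 125 nM JAK inhibitor controls.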

Assay [18] has as its target Cytochrome P450 3A4 (Homo sapiens) (UniProt P08684). Nature of the assay: qHTS Assay for Activators of Cytochrome P450 3A4 (AID 885). Further: nearly all actives have a fitted effect of over 65% in size. As to conditions: recombinant CYP3A4, Luciferin-PPXE luminescence, 60 min; series mostly up to 57.1 µM. The gist of the method:
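Human CYP3A4 (20 nM) with Luciferin-PPXE at 25 uM (its KM) in 200 mM KPO4; 10 min compound preincubation, then NADPH regeneration and 60 min reaction at RT. Luciferin read by luminescence; normalized to 57 uM ketoconazole full inhibition.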

Assay [19] addresses Cytochrome P450 2C19 (Homo sapiens) (UniProt P33261). Briefly: qHTS Assay for Inhibitors and Substrates of Cytochrome P450 2C19 (AID 899). Further: potency means the concentration at half of the fitted maximal effect; nearly all actives have a fitted effect of over 60% in size. The conditions noted are these: recombinant CYP2C19, luciferin-H EGE luminescence; series mostly up to 57.1 µM. Put shortly:
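Signal comes from luciferase acting on luciferin released by CYP2C19-mediated hydroxylation of Luciferin-H EGE, 10uM (KM). Assay mix: 5nM enzyme, 50mM KPO4; 60 min at 37C with NADPH regeneration. Data normalized against 57uM ketoconazole.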

A short description of assay [20]: AP1 Signaling Pathway (AID 357; active means well fitted curve in either direction with a large enough effect, not every such curve was filed as active; further: on the % scale 0 is the no-effect control and ±100 the full control effect). The conditions noted are these: ME-180 (cervical carcinoma) AP-1-bla reporter, EGF-induced, beta-lactamase ratio, 5 h; at 7.69 µM (top of the series) unless noted. Put shortly: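 Read-out was the 460nm/530nm emission ratio (excitation 405nm) after CCF4 loading for 2.5 hours at room temperature. Cells carried an AP-1-driven beta-lactamase reporter, were stimulated with EC50 EGF plus compound for 5 hours, and AC50 values came from titrations.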

Setting [21] is: measured here: cell count channel max response.
[22] abbreviates: measured here: lipid channel max response.

Chain of Lysosomal acid glucosylceramidase (Homo sapiens) (P04062 whole entry, looked up): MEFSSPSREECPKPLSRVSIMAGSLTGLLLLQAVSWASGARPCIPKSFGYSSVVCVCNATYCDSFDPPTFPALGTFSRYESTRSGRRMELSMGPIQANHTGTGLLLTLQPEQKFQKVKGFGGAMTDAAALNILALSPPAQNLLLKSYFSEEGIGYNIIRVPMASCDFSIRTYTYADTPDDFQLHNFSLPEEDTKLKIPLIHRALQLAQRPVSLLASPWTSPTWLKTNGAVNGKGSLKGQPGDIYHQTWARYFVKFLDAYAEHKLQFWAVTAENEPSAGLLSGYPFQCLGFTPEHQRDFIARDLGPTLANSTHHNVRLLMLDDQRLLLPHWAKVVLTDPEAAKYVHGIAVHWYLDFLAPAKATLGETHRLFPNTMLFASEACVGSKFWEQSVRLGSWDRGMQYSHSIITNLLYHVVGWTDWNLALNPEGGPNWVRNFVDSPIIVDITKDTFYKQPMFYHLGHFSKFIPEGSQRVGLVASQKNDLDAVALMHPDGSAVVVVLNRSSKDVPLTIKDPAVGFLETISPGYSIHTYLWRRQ
Chain of Glucocorticoid receptor (Homo sapiens) (P04150 whole entry, looked up, the tested form may be a part): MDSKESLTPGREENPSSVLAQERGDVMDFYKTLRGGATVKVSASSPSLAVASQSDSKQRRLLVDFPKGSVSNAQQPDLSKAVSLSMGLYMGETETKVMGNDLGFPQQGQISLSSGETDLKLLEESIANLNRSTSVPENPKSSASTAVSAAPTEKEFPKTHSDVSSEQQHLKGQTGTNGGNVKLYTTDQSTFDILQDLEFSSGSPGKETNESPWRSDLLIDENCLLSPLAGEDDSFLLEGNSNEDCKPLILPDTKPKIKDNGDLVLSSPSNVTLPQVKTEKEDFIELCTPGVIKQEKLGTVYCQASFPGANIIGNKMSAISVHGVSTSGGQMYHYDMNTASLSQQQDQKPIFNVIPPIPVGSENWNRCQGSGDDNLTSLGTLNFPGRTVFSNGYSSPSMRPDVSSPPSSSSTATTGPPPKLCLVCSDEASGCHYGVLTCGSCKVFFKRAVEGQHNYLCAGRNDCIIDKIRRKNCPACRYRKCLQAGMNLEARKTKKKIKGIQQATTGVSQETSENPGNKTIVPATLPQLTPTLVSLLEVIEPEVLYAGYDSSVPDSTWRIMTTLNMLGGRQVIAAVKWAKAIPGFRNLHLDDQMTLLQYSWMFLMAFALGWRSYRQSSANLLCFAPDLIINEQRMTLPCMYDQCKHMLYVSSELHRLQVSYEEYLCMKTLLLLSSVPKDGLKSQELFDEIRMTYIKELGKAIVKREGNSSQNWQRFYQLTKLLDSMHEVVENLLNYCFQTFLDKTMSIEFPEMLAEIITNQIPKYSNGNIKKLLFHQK
Chain of 3',5'-cyclic-AMP phosphodiesterase 4B (Homo sapiens) (Q07343 whole entry, looked up): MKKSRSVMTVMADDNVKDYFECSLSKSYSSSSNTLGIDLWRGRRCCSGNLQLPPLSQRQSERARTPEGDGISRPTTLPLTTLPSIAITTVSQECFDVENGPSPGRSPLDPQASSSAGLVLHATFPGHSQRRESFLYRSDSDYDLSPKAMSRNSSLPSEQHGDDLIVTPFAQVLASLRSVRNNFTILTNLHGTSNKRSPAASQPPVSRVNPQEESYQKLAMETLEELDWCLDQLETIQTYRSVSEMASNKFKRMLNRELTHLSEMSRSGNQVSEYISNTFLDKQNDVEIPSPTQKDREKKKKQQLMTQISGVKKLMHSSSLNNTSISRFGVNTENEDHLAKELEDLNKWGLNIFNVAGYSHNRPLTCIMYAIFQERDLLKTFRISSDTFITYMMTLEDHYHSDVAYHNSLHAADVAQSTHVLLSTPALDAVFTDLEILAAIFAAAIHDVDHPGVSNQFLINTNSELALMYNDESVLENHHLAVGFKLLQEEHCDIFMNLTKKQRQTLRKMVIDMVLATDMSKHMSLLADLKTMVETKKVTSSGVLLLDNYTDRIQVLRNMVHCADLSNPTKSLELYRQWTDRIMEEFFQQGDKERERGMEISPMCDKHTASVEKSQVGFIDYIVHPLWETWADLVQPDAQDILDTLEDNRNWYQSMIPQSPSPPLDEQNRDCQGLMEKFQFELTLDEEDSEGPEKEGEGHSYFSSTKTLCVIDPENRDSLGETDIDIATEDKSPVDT
Chain of Dual specificity protein kinase CLK4 (Homo sapiens) (Q9HAZ1 whole entry, looked up): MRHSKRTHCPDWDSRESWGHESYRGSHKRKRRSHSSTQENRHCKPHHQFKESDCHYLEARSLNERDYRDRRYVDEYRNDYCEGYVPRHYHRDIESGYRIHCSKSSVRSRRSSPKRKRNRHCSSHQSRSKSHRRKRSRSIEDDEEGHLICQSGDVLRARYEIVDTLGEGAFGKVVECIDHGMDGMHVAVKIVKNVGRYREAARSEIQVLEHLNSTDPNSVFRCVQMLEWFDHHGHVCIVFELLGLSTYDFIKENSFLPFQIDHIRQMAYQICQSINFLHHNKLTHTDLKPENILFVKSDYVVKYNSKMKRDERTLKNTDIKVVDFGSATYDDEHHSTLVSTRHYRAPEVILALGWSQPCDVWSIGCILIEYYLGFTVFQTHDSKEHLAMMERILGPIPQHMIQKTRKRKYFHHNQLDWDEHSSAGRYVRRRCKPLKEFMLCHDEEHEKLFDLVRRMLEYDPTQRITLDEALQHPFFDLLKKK
Chain of Cytochrome P450 3A4 (Homo sapiens) (P08684 whole entry, looked up): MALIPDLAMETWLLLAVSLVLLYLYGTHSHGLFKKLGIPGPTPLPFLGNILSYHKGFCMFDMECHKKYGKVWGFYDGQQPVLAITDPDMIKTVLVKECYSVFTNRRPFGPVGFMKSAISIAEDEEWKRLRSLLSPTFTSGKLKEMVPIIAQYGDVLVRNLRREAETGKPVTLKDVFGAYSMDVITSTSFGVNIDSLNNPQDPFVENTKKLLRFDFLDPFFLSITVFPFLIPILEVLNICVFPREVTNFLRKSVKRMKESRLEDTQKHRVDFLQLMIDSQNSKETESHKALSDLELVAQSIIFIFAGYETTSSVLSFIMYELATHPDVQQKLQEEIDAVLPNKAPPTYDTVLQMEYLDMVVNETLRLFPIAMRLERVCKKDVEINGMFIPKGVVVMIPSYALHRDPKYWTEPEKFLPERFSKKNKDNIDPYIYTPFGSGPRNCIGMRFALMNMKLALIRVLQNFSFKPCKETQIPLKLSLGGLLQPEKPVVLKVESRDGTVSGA
Chain of Ubiquitin carboxyl-terminal hydrolase 1 (Homo sapiens) (O94782 whole entry, looked up): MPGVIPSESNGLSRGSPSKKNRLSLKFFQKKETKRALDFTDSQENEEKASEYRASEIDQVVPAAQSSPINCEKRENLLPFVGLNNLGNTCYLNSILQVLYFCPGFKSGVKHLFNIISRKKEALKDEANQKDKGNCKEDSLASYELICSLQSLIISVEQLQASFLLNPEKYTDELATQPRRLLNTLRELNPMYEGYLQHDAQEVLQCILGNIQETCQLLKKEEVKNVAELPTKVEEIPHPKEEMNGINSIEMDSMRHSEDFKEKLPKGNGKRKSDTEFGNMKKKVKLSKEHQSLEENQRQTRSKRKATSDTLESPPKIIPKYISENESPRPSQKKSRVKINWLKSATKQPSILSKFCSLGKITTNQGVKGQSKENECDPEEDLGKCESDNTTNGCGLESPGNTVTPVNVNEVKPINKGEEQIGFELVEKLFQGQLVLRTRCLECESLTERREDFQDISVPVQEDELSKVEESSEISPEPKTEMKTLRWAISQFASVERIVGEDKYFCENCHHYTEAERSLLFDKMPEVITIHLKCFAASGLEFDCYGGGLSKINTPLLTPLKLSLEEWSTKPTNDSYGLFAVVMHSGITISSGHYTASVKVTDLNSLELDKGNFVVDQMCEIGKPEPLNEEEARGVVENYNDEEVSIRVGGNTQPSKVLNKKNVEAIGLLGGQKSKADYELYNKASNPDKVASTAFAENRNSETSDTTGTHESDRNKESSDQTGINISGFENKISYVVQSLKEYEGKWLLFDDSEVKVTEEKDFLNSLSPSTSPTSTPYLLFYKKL

As for `Cn1c(=O)c(-c2ccc(Cl)cc2)nc2cnc(N3CCOCC3)nc21`, the Potency in assay [1] was > 11.4 µM (inactive); in assay [2] it was 2.51 µM (active); in assay [4], > 9.22 µM (inactive); in assay [5], > 46 µM (inactive); in assay [10], 2.51 µM (active). For the same compound, the activity change, negative = inhibition in [3] was 26.9% (inactive); in assay [11], 6.96% (inactive). For the same compound, the call in assay [6] was inactive. Besides, the Potency entry in assay [7], in [8], in [9], in assay [12], in assay [13] and in assay [14] was “inactive” throughout. Also, the Potency entry in assay [15] and in assay [16] was “inactive” throughout. The results for the max response in assay [11] (setting [21]) and in assay [11] (setting [22]) were 10.9% and 17.6%, respectively.
For `COc1cccc(Cn2c(=O)c(-c3cc(F)cc(F)c3)nc3cnc(N(C)C)nc32)c1`, the Potency is > 11.4 µM (inactive) in assay [1], > 9.22 µM (inactive) in [4], > 46 µM (inactive) in assay [5] and 0.398 µM (active) in assay [10]. Besides, the Potency result in assay [2], in assay [7], in assay [12], in assay [13], in assay [14] and in assay [15] was “inactive” each time. The Potency entry in assay [16] is “inactive”. For the same compound, the activity, negative = inhibition in assay [17] was 91.4% [activator] (active). Moreover, the outcome in assay [6] was inactive. Moreover, in [11], the activity change, negative = inhibition was -0.73% (inactive). In addition, the max response in [11] (setting [21]) worked out at 19.9%; in assay [11] (setting [22]) it was 18.8%.
`FC(F)(F)c1ccccc1-c1nc(NCc2cccs2)c2ccccc2n1`: the Potency in [1] was > 11.4 µM (inactive); in assay [4] it was > 46 µM (inactive); in assay [9], 3.98 µM (active); in [19], 7.94 µM (active); in assay [15] it was 7.94 µM (active). The activity change, negative = inhibition in [3] was -18.2% (inactive); in assay [11], 2.3% (inactive). In addition, the activity, negative = inhibition in [17] was -11.7% (inactive). The result in assay [6] was inactive. Also, the Potency entry in assay [18], in assay [12], in assay [13], in assay [14] and in assay [16] was “inactive” throughout. Besides, the max response was determined as 10.4% in assay [11] (setting [21]) and 10.9% in assay [11] (setting [22]).
On to `CN(C)c1ncc2nc(-c3ccc(F)cc3)c(=O)n(Cc3ccc(F)cc3)c2n1`, for which the Potency in assay [1] is > 11.4 µM (inactive); in assay [4] it was > 9.22 µM (inactive); in assay [5] it was > 46 µM (inactive); in assay [10] it was 3.16 µM (active). The Potency result in [2], in [7], in [8], in [9], in assay [12] and in assay [13] was “inactive” in each case. Besides, the Potency entry in assay [14], in assay [15] and in assay [16] was “inactive” in each case. Besides, the call in assay [6] was inactive. Further, in assay [11], the activity change, negative = inhibition is 5.32% (inactive). In addition, the max response in [11] (setting [21]) amounted to 19.6%; in assay [11] (setting [22]), 25.7%.
Turning to `COc1ccc(Oc2ncc3nc(-c4ccc(OC)cc4)c(=O)n(C)c3n2)cc1`, the activity change, negative = inhibition was -7.57% (inactive) in [20], -4.34% (inactive) in assay [3] and 2.79% (inactive) in [11]. Further, the Potency in [2] is 3.16 µM (active); in assay [4] it was > 9.22 µM (inactive); in [5], > 46 µM (inactive). Moreover, in assay [17], the activity, negative = inhibition is -16.5% (inactive). For the same compound, the call in assay [6] was inactive. The Potency entry in assay [7], in assay [18], in assay [12], in assay [13], in assay [14] and in assay [15] was “inactive” throughout. Besides, the Potency entry in [16] was “inactive”. The max response in [11] (setting [21]) was -5.13%; in [11] (setting [22]), -2.18%.
